The values that follow come from PubChem BioAssay (NCATS).

Experiment [1] is described as follows: Viability qHTS for spleen associated tyrosine kinase inhibitor (SYKi) drug resistant MV4-11 cells (AID 1963824). Note: nearly all actives have a fitted effect of over 35% in size. Note: potency is the fitted concentration of half-maximal effect. In outline: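 CellTiter-Glo luminescence, read 10 min after reagent addition, reports viability after a 72 hr compound exposure. Cells are an MV4-11 line made resistant to SYK inhibition, seeded at 500 per well onto compound-containing plates.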
(In general: In qHTS, concentration-response curves come from the screen itself.)

A short description of experiment [2]: Quantitative highthroughput screen to assess conditional lethalithy of NOMO1 cells grown in RPMI1640 with untreated serum (RPMI+s) (AID 1963876).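 For Viability: 100% = DMSO wells and 0% = empty wells without cells.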 Note: nearly all actives have a fitted effect of over 35% in size. Note: potency is the fitted concentration of half-maximal effect. In outline:
(§1)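 Each medium arm—HPLM with 10% dialyzed FBS, or RPMI1640 with 5 mM glucose and 10% untreated or dialyzed FBS—was screened against an 11-point, 3-fold compound titration for 48 h at 37 °C, with CellTiter-Glo luminescence as endpoint.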

Experiment [3] is described as follows: Quantitative highthroughput screen to assess conditional lethalithy of NOMO1 cells grown in Human Plasma-Like Medium with dialyzed fetal bovine serum (HPLM+ds) (AID 1963878).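 For Viability: 100% = DMSO wells and 0% = empty wells on each plate.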 Note: nearly all actives have a fitted effect of over 35% in size. Note: potency is the fitted concentration of half-maximal effect. In outline:
as §1

A short description of experiment [4]: Cellular viability qHTS for adrenocortical cancer (ACC) cell line SW-13 (AID 1963989).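 For activity (max response): cells grown in serum-free medium with ITS supplement; % is set by controls: 0 for no effect and ±100 for the full control effect.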 Note: nearly all actives have a fitted effect of over 65% in size. Note: potency is the fitted concentration of half-maximal effect. Conditions: SW-13 ACC cells viability, CellTiter-Glo, 48 h; activity (max response): stronger effect = lower value. An outline of the steps:
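Luminescent ATP read-out (CellTiter-Glo, 20 min at room temperature) measured metabolically competent SW-13 cells after 48 h compound treatment. Final concentrations spanned up to 46 uM; bortezomib served as positive control.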

The nature of experiment [5]: Cellular viability qHTS for adrenocortical cancer (ACC) cell line NCI-H295R (AID 1963990). Note: nearly all actives have a fitted effect of over 60% in size. Note: potency is the fitted concentration of half-maximal effect. In outline:
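IC50 and maximal efficacy derive from four-parameter logistic modelling of titration curves, with reads scaled between DMSO-only wells (0%) and doxorubicin hydrochloride (100% inhibition). Compounds spanned up to 46 uM over 48 h.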

The nature of experiment [6]: Quantitative highthroughput screen to assess conditional lethalithy of P12 Ichikawa cells grown in Human Plasma-Like Medium with dialyzed fetal bovine serum (HPLM+ds) (AID 1963879). For Viability: series mostly up to about 46 µM. Note: nearly all actives have a fitted effect of over 35% in size. Note: potency is the fitted concentration of half-maximal effect. Conditions: Potency: viability. An outline of the steps:
as §1

A short description of experiment [7]: Quantitative highthroughput screen to assess conditional lethalithy of P12 Ichikawa cells grown in RPMI1640 with dialyzed fetal bovine serum (RPMI+ds) (AID 1963880).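 For Viability: 100% = DMSO wells and 0% = empty wells on each plate.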 Note: nearly all actives have a fitted effect of over 35% in size. Note: potency is the fitted concentration of half-maximal effect. The following applies: Potency: P12-Ichikawa viability. An outline of the steps: as §1
Experiment [8] in a line: Quantitative highthroughput screen to assess conditional lethalithy of SEM cells grown in Human Plasma-Like Medium with dialyzed fetal bovine serum (HPLM+ds) (AID 1963882). In outline: as §1
A short description of experiment [9]: Quantitative highthroughput screen to assess conditional lethalithy of SEM cells grown in RPMI1640 with unreated serum (RPMI+s) (AID 1963883).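 For Viability: 100% = DMSO wells and 0% = empty wells without cells.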 Note: nearly all actives have a fitted effect of over 35% in size. Note: potency is the fitted concentration of half-maximal effect. An outline of the steps:
as §1

Experiment [10] is described as follows: Quantitative highthroughput screen to assess conditional lethalithy of NOMO1 cells grown in RPMI1640 with dialyzed fetal bovine serum (RPMI+ds) (AID 1963877).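 For Viability: series mostly up to about 46 µM; 100% = DMSO control wells and 0% = empty wells.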 Note: nearly all actives have a fitted effect of over 30% in size. Note: potency is the fitted concentration of half-maximal effect. In outline: as §1
Experiment [11] can be described thus: Quantitative highthroughput screen to assess conditional lethalithy of P12 Ichikawa cells grown in RPMI1640 with untreated serum (RPMI+s) (AID 1963881).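 For Viability: series mostly up to about 46 µM; 100% = DMSO wells and 0% = empty wells without cells.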 Note: nearly all actives have a fitted effect of over 35% in size. Note: potency is the fitted concentration of half-maximal effect. Conditions: Potency: viability. An outline of the steps: as §1
A short description of experiment [12]: Quantitative highthroughput screen to assess conditional lethalithy of SEM cells grown in RPMI1640 with dialyzed fetal bovine serum (RPMI+ds) (AID 1963884).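 For Viability: series mostly up to about 46 µM; 100% = DMSO control wells and 0% = empty wells without cells.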 Note: nearly all actives have a fitted effect of over 35% in size. Note: potency is the fitted concentration of half-maximal effect. An outline of the steps:
as §1

Where “and” joins values, the source holds several entries; their conditions need not be identical. Equal entries are not always repeated. Records with an inconclusive call do not appear. Some compounds were tested as several samples or in several runs, with calls that do not always agree. Calls of active or inactive are those of the source. Calls come from the whole dose curve; as a rule, active = well fitted curve in the direction sought with a large enough effect; inconclusive = small, poorly fitted or top-dose-only effect, or another doubt; inactive = no such curve, though single readings can be large; an effect the other way counts as inactive or inconclusive.

As to `O=C(Nc1ccncc1)C(=O)c1cn(Cc2ccc(Cl)cc2)c2ccccc12`, the Potency was 0.166 µM (active) in experiment [1]; 0.132 µM (active) in experiment [2]; 0.059 µM (active) in [3]; 0.126 µM (active) in experiment [4]; 126 nM (active) in experiment [5].

With `C/C=C1/CN2CC[C@]34C(=Nc5ccccc53)[C@@H]2C[C@@H]1[C@H]4C(=O)OC`, the Potency in [1] was 2.27 µM (active).

With `CC1=C2C(=O)C3[C@@H](CC=C4C[C@@H](O)CC[C@@]43C)[C@@H]2CC[C@]12O[C@@H]1C[C@H](C)CN[C@H]1[C@H]2C` (some centres undefined), in experiment [1], the Potency entry was “inactive”.

For `Cc1cc(C(=O)CN2CCCC2)c(C)n1-c1ccc(F)cc1`, in [1], the Potency is 16.4 µM (active).

In the case of `CN1C[C@H](CNC(=O)OCc2ccccc2)C[C@@H]2c3cccc4c3c(cn4C)C[C@H]21`, in [1], the Potency was 8.41 µM (active).

Consider `C[C@]12CCC(=O)C=C1CC[C@@H]1[C@H]3CC[C@](C)(O)[C@@]3(C)CC[C@@H]12`, for which the Potency in experiment [1] was 21.9 µM (active); in experiment [5], 28200 nM (active). The Potency result in experiment [2], in [6], in [7], in [8] and in [9] was “inactive” in each case.

For the compound `Cc1cc(SCc2sc(-c3ccc(C(F)(F)F)c(F)c3)nc2C)ccc1OCC(=O)O`, the Potency in experiment [1] was 18.6 µM (active). Moreover, the Potency result in [10], in experiment [3], in experiment [6], in experiment [7], in experiment [11] and in [5] was “inactive” throughout. Besides, the activity (max response) in experiment [4] was -20.9% (inactive).

On to `COC(=O)[C@]12CCC(C)(C)C[C@@H]1[C@@H]1C(=O)C=C3[C@]4(C)C=C(C#N)C(=O)C(C)(C)[C@@H]4CC[C@@]3(C)[C@]1(C)CC2`, for which, in experiment [1], the Potency was 0.326 µM (active).

Regarding `CNc1ccc2oc(C[C@H]3O[C@@]4(CC[C@H]3C)O[C@H](C(C)C(=O)c3ccc[nH]3)[C@H](C)C[C@H]4C)nc2c1C(=O)O` (some centres undefined), in experiment [1], the Potency is 4.61 µM (active).

Regarding `C=C1[C@@]23C(=O)O[C@H](C)[C@]24O[C@@]2(C(=C)[C@]5(C=CC(=O)OC5(C)C)CC[C@]32C)[C@H](O)[C@@]1(C)OC4=O`, in experiment [1], the Potency entry is “inactive”.

In the case of `COc1ccc(CC2C(=O)NC(C)C(=O)N(C)C3Cc4ccc(cc4)Oc4cc(ccc4OC4OC(CO)C(O)C(O)C4O)CC(C(=O)NC(C)C(=O)NC(CCC(=O)O)C(=O)N2C)N(C)C3=O)cc1` (centres undefined), the Potency in experiment [1] is 0.618 µM (active).

As to `CCCCCC[C@H]1C(=O)O[C@H](C)[C@H](NC(=O)c2cccc(NC=O)c2O)C(=O)O[C@@H](C)[C@@H]1OC(=O)CC(C)C`, the values for the Potency in experiment [1] and in experiment [6] were 0.105 µM (active) and 1.66 µM (active), respectively. In addition, the Potency entry in experiment [2] and in experiment [10] was “inactive” throughout.

Consider `CCC(C)(O)C1(C(=O)O)COC(=O)C1` (centres undefined), for which, in [1], the Potency result was “inactive”.

On to `CC(=O)OC1CC(O)C2(C)C(CC(OC(C)=O)C3(C)C2CCC2(C)C(c4ccoc4)C(=O)C4OC423)C1(C)C` (centres undefined), for which, in experiment [1], the Potency was 6.32 µM (active).

As to `C=CC(C)(C)c1[nH]c2cccc3c2c1C[C@@H]1[C@@H]3[C@@H](OC(C)=O)[C@H](C)CN1C`, the Potency in [1] is 1.01 µM (active).

In the case of `CC12CCC3C(C1)c1c(cc(O)c(C(=O)c4ccccc4)c1OC3(C)C)O2` (centres undefined), the Potency in experiment [1] is 14.3 µM (active).

On to `CC(C)(O)C(=O)Nc1ccc([N+](=O)[O-])c(C(F)(F)F)c1`, for which the Potency in experiment [1] is 18.6 µM (active); in [10], 1.87 µM (active); in experiment [6] it was 8.33 µM (active); in experiment [7] it was 16.6 µM (active); in experiment [11], 8.33 µM (active). Further, the Potency result in experiment [9], in [12] and in experiment [5] was “inactive” in each case. In addition, the activity (max response) in [4] was -7.23% (inactive).

In the case of `COc1cc(C(=O)N2CC[C@@H](O)[C@@H](N)C2)cc2nc(-c3cc4ccccc4n3CC3CC3)n(C)c12`, the Potency in [1] is 9.34 µM (active); in experiment [2] it was 0.933 µM (active); in experiment [9], 0.186 µM (active); in experiment [12], 0.831 µM (active).

Regarding `CC1=CC(=O)[C@@H](O)[C@]2(C)C3[C@@H](O)[C@@H]4OC(=O)[C@@H]([C@H]4C)[C@]3(C)C(=O)[C@H](O)[C@@H]12` (some centres undefined), the Potency in experiment [1] was 12.8 µM (active).

For `COC[C@H]1OC(=O)c2coc3c2[C@@]1(C)C1=C(C3=O)C2CCC(=O)[C@@]2(C)C[C@H]1OC(C)=O` (some centres undefined), the Potency in experiment [1] was 16.4 µM (active) and 3.72 µM (active). The Potency result in [2], in experiment [10], in experiment [6], in experiment [7] and in [8] was “inactive” throughout.

In the case of `CNC(=O)c1ccc(N2C(=S)N(c3ccc(C#N)c(C(F)(F)F)c3)C(=O)C23CCC3)cc1F`, the Potency in experiment [1] is 18.6 µM (active). The Potency result in experiment [3], in experiment [6], in experiment [7], in [8], in experiment [12] and in [5] was “inactive” each time.

Regarding `Cc1sc2c(c1C)C(c1ccc(Cl)cc1)=NC(CC(=O)Nc1ccc(O)cc1)c1nnc(C)n1-2` (centres undefined), the Potency in [1] is 0.105 µM (active).

As to `Nc1ccc(Sc2ccc(N)cc2)cc1`, the Potency in [1] was 43.3 µM (active).

Regarding `CC1=C[C@H]2O[C@@H]3C[C@H]4OC(=O)/C=C/C=C/C(=O)OCC/C(C)=C/C(=O)OC[C@@]2(CC1)[C@]4(C)[C@]31CO1`, the Potency in experiment [1] was 0.0056 µM (active).

Regarding `O=C1NC(=O)c2c1c1c3ccccc3[nH]c1c1[nH]c3ccccc3c21`, the Potency in experiment [1] was 0.0517 µM (active).

For the compound `NNc1ccccc1`, the Potency entry in [1] is “inactive”.

With `CCCCOC(=O)c1ccnc2cc(C(OCCN3CCCCC3)c3ccccc3Cl)sc12` (centres undefined), the Potency in experiment [1] is 20.6 µM (active).

`COc1ccc(C23CCC(=O)C=C2N(C)CC3)cc1OC` (centres undefined): the Potency in [1] was 3.66 µM (active).

Regarding `CC[C@@H]1/C=C/C=C/C[C@H](C)C(O)[C@](C)(O)C(=O)[C@H](C)C(O)[C@H](C)C(=O)[C@H](C)[C@@H](O)[C@H](C)/C=C/C(=O)O[C@H]2[C@@H](C)[C@@H](CC1)O[C@]1(O[C@H](C[C@H](C)O)[C@H](C)CC1=O)[C@@H]2C` (some centres undefined), in experiment [1], the Potency was 0.0123 µM (active).

With `O=C(O)C(=O)c1cn(Cc2ccccc2)c2ccc(-c3ccc(OC(F)(F)F)cc3)cc12`, in experiment [1], the Potency was 20.6 µM (active). For the same compound, the Potency entry in [2], in experiment [3], in experiment [6] and in [7] was “inactive” throughout.

For `C[C@]12CC[C@H](O[C@@H]3O[C@H](CO)[C@@H](O)[C@H](O)[C@H]3O)CC1CC[C@@H]1C2CC[C@]2(C)[C@@H](C3=CC(=O)OC3)CC[C@]12O` (some centres undefined), the Potency in experiment [1] was 1.78 µM (active).

On to `O=c1[nH]c2ccccc2n1CCCN1CCC(n2c(=O)[nH]c3cc(Cl)ccc32)CC1`, for which the Potency in experiment [1] was 18.6 µM (active); in experiment [5], 16.4 µM (active) and inactive. The Potency result in experiment [2], in experiment [6], in [7] and in experiment [12] was “inactive” in each case. The activity (max response) in experiment [4] is -19.5% (inactive).
